Measured values taken from PubChem BioAssay (NCATS).
Records with an inconclusive call do not appear. Values without a mark were called inactive. Active and inactive are the calls of the source. The call rests on the fitted dose curve; in most records, active means well fitted inhibition curve with a large enough effect; inconclusive means small, poorly fitted or top-dose-only effect; inactive means no such curve, though single readings can be large or run the other way.

assay: Primary fluorescence-based thiol-reactive (MSTI) qHTS assay for identification of artifact compounds. (AID 1845221); conditions: MSTI thiol-reactivity probe, 1 h; series mostly up to 53.8 µM; activity change, negative = thiol reactive: at the top concentration; further: nearly all actives have a fitted effect of over 65% in size;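 on activity change, negative = thiol reactive: thiol-reactive compounds lower the probe fluorescence signal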
From the text: PI: Alexander Tropsha Ph.D.
UNC Eshelman School of Pharmacy
University of North Carolina, Chapel Hill, North Carolina
Hits from high-throughput screening (HTS) of chemical libraries are often false positives due to their interference with the assay detection technology. In response to this problem, we generated the largest publicly available library of chemical liabilities and developed a free webtool to predict HTS artifacts, both of which are described herein. More specifically, we generated, curated, and integrated HTS datasets for thiol reactivity, redox activity, and luciferase (firefly and nano) activity. Using these curated datasets, we developed and validated several Quantitative Structure-Interference Relationship (QSIR) models to predict nuisance behavior. […] These models were employed for virtual profiling of the National Center for Advancing Translational Science's (NCATS) in-house library, and 256 compounds for each assay were selected for the experimental validation of nuisance behavior. The BA for these external predictions ranged from 58 to 78% for compounds within the applicability domains of the models. […] The models developed in this study, along with aggregation models previously developed by our group (SCAM Detective) were implemented in "Liability Predictor," an online tool which may be used as part of chemical library design or for triaging HTS hits. Both the models and the curated datasets are publicly available at https://liability.mml.unc.edu/.
SEQUENCE No. (e.g., 1, 2, 3, etc.); […] (e.g., Cells, Incubation, Reagent, etc.); VALUE; DESCRIPTION.
1; Reagent; 4 uL; […].
2; Compounds and control; 16 nL; Kalypsis pin tool (Wako USA) equipped with a 1536-well pin head.
4; Detection; Fluorescence, ViewLux microplate reader, 525 nm excitation, 598 nm emission.
NOTES (numbers refer to Sequence numbers above)
1. Assays determining (E)-2-(4-mercaptostyryl)-1,3,3-trimethyl-3H-indol-1-ium (MSTI) reactivity were performed as previously described in the literature with modifications for the quick identification of compounds reacting with thiol. In brief, 4 uL of MSTI or positive control Acetyl-MSTI (final concentrations of 4 uM and 4 uM, respectively) in assay buffer (2% DMSO in 1X PBS pH 7.4) was dispensed into all wells of a 1536-well assay plate (solid-bottom black plate; Greiner Bio One, Monroe, NC).
2. A Wako Pin-tool (Wako Automation, Richmond, VA) was used to transfer 16 nL of compounds (consisting of 7-plates in qHTS format, final concentration range 18.3 nM to 114 uM) or control MLS001163887 (final concentration range 1.22 nM to 40 uM).
3. Plates were centrifuged (121xg, 15 seconds) and incubated for 1 hour at room temperature protected from light.
4. Samples were read for fluorescence (Ex/Em = 525(20)/598(25) nm) on a ViewLux CCD imager (PerkinElmer). Data were normalized to Acetyl-MSTI (0% activity) and MSTI (100% activity) and the resulting percent inhibition data were fitted to a 4-parameter Hill equation using NCATS in-house software.
Potency means the concentration at half of the fitted maximal effect.

| SMILES | activity change, negative = thiol reactive [%] | Potency |
| --- | --- | --- |
| CC(=O)Nc1nc(C)c(-c2ccc(Cl)c(S(=O)(=O)NCCO)c2)s1 | 75.7 | – |
| Nc1ccccc1NC(=O)c1ccc(CNc2nccc(-c3cccnc3)n2)cc1 | -9.77 | – |
| Cc1[nH]nc2ccc(-c3cncc(OC[C@@H](N)Cc4ccccc4)c3)cc12 | 95.6 | – |
| O=C(Nc1cn[nH]c1-c1nc2ccc(CN3CCOCC3)cc2[nH]1)NC1CC1 | 67.8 | – |
| CCNC(=O)Nc1ccc2ncc(Nc3ccc(C)cc3)nc2n1 | 1.6 | – |
| COc1ccc(OC)c(-c2nnc3ccc(-c4ccc(OC)c(O[C@@H]5CCOC5)c4)nn23)c1 | 6.1 | – |
| CNC(=O)c1ccc(-c2cnc3ncc(Cc4ccc5ncccc5c4)n3n2)cc1F | -14.3 | – |
| CC(C)(O)c1cc2nc(-c3cnc(N)nc3)nc(N3CCOCC3)c2s1 | 152 | – |
| CNC(=O)c1cc(Oc2ccc(NC(=O)Nc3cc(C(C)(C)C)nn3-c3ccc4ncccc4c3)c(F)c2)ccn1 | 40.2 | – |
| C=CC(=O)Nc1cccc(Oc2nc(Nc3ccc(N4CCN(C)CC4)cc3)ncc2Cl)c1 | – | 1890 nM (active) |
| Cn1cc(-c2ccncc2)c(-c2ccc(OCc3ccc4ccccc4n3)cc2)n1 | 19.9 | – |
| C1Cc2[nH]nc(-c3nn[nH]n3)c2C1 | -11.7 | – |
| CNC(=O)c1ccc(N2C(=S)N(c3cnc(C#N)c(C(F)(F)F)c3)C(=O)C23CCC3)cc1F | 179 | – |
| Nc1ccccc1NC(=O)c1ccc(CNC(=O)OCc2cccnc2)cc1 | -17.7 | – |
| CC(C)CC(=O)Nc1n[nH]c2c1CN(C(=O)C1CCN(C)CC1)C2(C)C | 41.3 | – |
| COc1cccc2nc(-c3cccs3)nc(NN3C(=O)C=C(C)C3=O)c12 | 39.4 | – |
| Nc1ncnc2c1c(-c1cnc3[nH]ccc3c1)nn2C1CCCC1 | 128 | – |
| CNC(=O)c1ccccc1Nc1nc(Nc2ccc(N3CCOCC3)cc2OC)ncc1Cl | – | 1890 nM (active) |
| CS(=O)(=O)N1CCN(Cc2cc3nc(-c4cccc5[nH]ncc45)nc(N4CCOCC4)c3s2)CC1 | 117 | – |
| CC(=O)Nc1sc2c(c1-c1nc3ccccc3s1)CNC2 | 4.8 | – |

| SMILES | activity change, negative = thiol reactive [%] | Potency |
| --- | --- | --- |
| Cc1cc(C(=O)N2CCN(c3cccc(Cl)c3)CC2)n(-c2ccccc2)n1 | -1.33 | – |
| COCCOc1ccc2c(c1)ncn2-c1ccc2cccc(N3CCC(N)CC3)c2n1 | 11.7 | – |
| COc1cccc(Nc2c(C(N)=O)cnc3c(C)cc(S(=O)(=O)c4cccc(C(=O)N(C)C)c4)cc23)c1 | -9.91 | – |
| CC(C)(O)CCc1ccc(OCc2cc(-c3cccc(OC(F)F)c3)c3ncccc3c2)cc1 | 399 | – |
| O=C(c1cncc(Br)c1)N1CCC(N2CCCC2)CC1 | 35.3 | – |
| O=C(O)CCCc1c[nH]c2ccccc12 | -11.1 | – |
| CCS(=O)(=O)c1cccc(-c2cc(C(=O)NC3CCN(C)CC3)c(C)c3[nH]c4ncc(C)cc4c23)c1 | 144 | – |
| Clc1cccc(-n2nnnc2NCc2ccccc2Oc2ccccn2)c1Cl | 149 | – |
| C#Cc1cccc(Nc2ncnc3cc(OC)c(OCCCCCCC(=O)NO)cc23)c1 | 149 | – |
| O=C(O)Cn1nnc(-c2cc(N3CCC(Oc4cc(F)ccc4Br)CC3)no2)n1 | 265 | – |
| CC(C)Nc1cc(C(F)(F)F)cc2nc(NC(=O)c3cccnc3)nn12 | -3.95 | – |
| COC(=O)c1ccc2c(C(=Nc3ccc(N(C)C(=O)CN4CCN(C)CC4)cc3)c3ccccc3)c(O)[nH]c2c1 | 75.5 | – |
| OCCCNc1cc(-c2ccnc(Nc3cccc(Cl)c3)n2)ccn1 | 203 | – |
| COc1cc2c(NC3CCN(C(C)C)CC3)nc(C3CCCCC3)nc2cc1OCCCN1CCCC1 | 32.9 | – |
| C=CC(=O)Nc1cccc(Oc2nc(Nc3ccc(N4CCN(C)CC4)cc3OC)ncc2Cl)c1 | – | 2670 nM (active) |
| CCOC(=O)C1=C(C)NC2=C(C(=O)CC(C)(C)C2)C1c1ccc(-c2ccccc2)cc1 (stereo not given) | 526 | – |
| COc1ccc2c(OCc3nnc4ccc(-c5ccccc5)nn34)ccnc2c1 | -7.86 | – |
| Nc1nc(Nc2ccc(S(N)(=O)=O)cc2)nn1C(=O)c1c(F)cccc1F | 117 | – |
| COC(=O)Nc1nc2ccc(C(=O)c3ccc(F)cc3)cc2[nH]1 | -8.43 | – |
| CC1(C)CCC(c2ccc(Cl)cc2)=C(CN2CCN(c3ccc(C(=O)NS(=O)(=O)c4ccc(N[C@H](CCN5CCOCC5)CSc5ccccc5)c(S(=O)(=O)C(F)(F)F)c4)cc3)CC2)C1 | 35.7 | – |
